Test results reported in PubChem BioAssay (NCI).
Compounds without any hit were thinned out: in the full panel of roughly 83,000, 20% have a hit.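 Each cell line was grown in a 96-well plate and treated with one concentration of compound for 48 hours. Values below 10 were considered active.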 Unmarked numbers belong to inactive results. Activity calls are given as the source filed them.

Experiments:
Test in all cases: NCI-60 one-dose screen, 48 h (100 = growth as untreated, 0 = no growth, -100 = all killed)
Details in all cases: 10 µM unless noted
SR leukemia = tested on: SR leukemia
RPMI-8226 leukemia = tested on: RPMI-8226 leukemia
OVCAR-8 ovarian = tested on: OVCAR-8 ovarian
OVCAR-5 ovarian = tested on: OVCAR-5 ovarian
OVCAR-4 ovarian = tested on: OVCAR-4 ovarian
SK-OV-3 ovarian = tested on: SK-OV-3 ovarian
IGROV1 ovarian = tested on: IGROV1 ovarian
OVCAR-3 ovarian = tested on: OVCAR-3 ovarian
HS 578T breast = tested on: HS 578T breast
NCI/ADR-RES ovarian = tested on: NCI/ADR-RES ovarian
T-47D breast = tested on: T-47D breast
BT-549 breast = tested on: BT-549 breast
MDA-MB-435 melanoma = tested on: MDA-MB-435 melanoma
SW-620 colon = tested on: SW-620 colon
MCF7 breast = tested on: MCF7 breast
HCT-116 colon = tested on: HCT-116 colon
HCC-2998 colon = tested on: HCC-2998 colon
KM12 colon = tested on: KM12 colon

Row | Compound | growth (SR leukemia) | growth (RPMI-8226 leukemia) | growth (OVCAR-8 ovarian) | growth (OVCAR-5 ovarian) | growth (OVCAR-4 ovarian) | growth (SK-OV-3 ovarian) | growth (IGROV1 ovarian) | growth (OVCAR-3 ovarian) | growth (HS 578T breast) | growth (NCI/ADR-RES ovarian) | growth (T-47D breast) | growth (BT-549 breast) | growth (MDA-MB-435 melanoma) | growth (SW-620 colon) | growth (MCF7 breast) | growth (HCT-116 colon) | growth (HCC-2998 colon) | growth (KM12 colon)
1 | CCN(CC)CC(O)c1cc(-c2ccc(Cl)cc2)nc2c(C)c(Cl)ccc12 (stereo unspecified) | -79.5% (active) | -32.2% (active) | -82.7% (active) | -97.3% (active) | -26% (active) | 29.2% | -84.7% (active) | -100% (active) | -62.4% (active) | -84.7% (active) | -89.2% (active) | -36.1% (active) | -90% (active) | -85.8% (active) | -92% (active) | -100% (active) | -97.4% (active) | -100% (active)
2 | CCn1cc2c(cc1=O)-c1nc3ccccc3c3ccnc(c13)C2=O | 15.1% | 80.1% | 55.2% | 105% | 80.7% | 45.8% | 70.2% | 73.8% | 94.4% | 71.8% | 56.8% | 86.2% | 63.3% | 45.8% | 29.6% | 50% | 78.8% | 78.7%
3 | O=C1O[C@H]([C@H](O)CO)C(O)=C1O | 88.5% | 99.1% | 97% | 101% | 119% | 112% | 104% | 104% | 117% | 96.6% | 114% | 93.1% | 106% | 87.3% | 103% | 98.2% | 98.3% | 103%
4 | Cc1ccc(N)cc1F | 121% | 121% | 96.4% | 109% | 113% | 102% | 104% | 102% | 86.4% | 94.2% | 184% | 116% | 100% | 107% | 94.2% | 86.8% | 106% | 99.7%
5 | COc1ccc(C2c3ccc4ccccc4c3Oc3ncnc(N)c32)cc1 (stereo unspecified) | 46% | 86% | 92.8% | 97.9% | 89% | 62.1% | 64.3% | 88% | 82.2% | 74.7% | 60.1% | 88.3% | 8.46% (active) | 76.8% | 68.1% | 92.9% | 104% | 72.4%
6 | CCCCCCCCCCCCCCCCNCCC[C@@H](C)[C@H]1CC[C@H]2[C@@H]3[C@H](OCCCN)C[C@@H]4C[C@H](OCCCN)CC[C@]4(C)[C@H]3C[C@H](OCCCN)[C@]12C | 2.63% (active) | -15.4% (active) | -48.9% (active) | -3.67% (active) | -37.1% (active) | -45.7% (active) | -41.8% (active) | -10.5% (active) | -34% (active) | -60.6% (active) | -20.9% (active) | -26% (active) | -28.3% (active) | -25.3% (active) | -44.3% (active) | -16.6% (active) | -32.4% (active) | -24.3% (active)
7 | Cc1cc(=O)oc2cc(Oc3nc(-c4ccc(Cl)cc4)cn4c(-c5ccc(Cl)cc5)cnc34)ccc12 | 50.9% | 93.7% | 92.5% | 94.6% | 85.6% | 103% | 97.6% | 107% | 87.8% | 78.8% | 104% | 89.4% | 75.5% | 66.7% | 73.1% | 92.1% | 106% | 81.2%
8 | CSc1nc2sc3c(c2c(=O)n1-c1ccc(C(C)C)cc1)CCC(=O)C3 | -11.7% (active) | -29.9% (active) | 4.63% (active) | 6.13% (active) | 14.5% | 35.6% | -6.1% (active) | -27.4% (active) | 2.67% (active) | -11.1% (active) | -48.3% (active) | 3.97% (active) | -6.88% (active) | -30.3% (active) | 16% | 2.14% (active) | 16.5% | -42% (active)
9 | O=C1/C(=C\c2cn(C(=O)c3ccc(Cl)cc3)c3ccccc23)c2ccccc2N1c1c(Cl)cccc1Cl | 99.6% | 101% | 113% | 94.3% | 99.5% | 116% | 99.2% | 116% | 107% | 99.7% | 92.5% | 107% | 116% | 105% | 95.7% | 94.1% | 102% | 111%
10 | CC1(C)CC(C(=O)OCCCCCCCCCCC[P+](c2ccccc2)(c2ccccc2)c2ccccc2)C(C)(C)N1O (stereo unspecified) | -58.4% (active) | -43.8% (active) | -39% (active) | -62.9% (active) | -31.5% (active) | -19.5% (active) | -58.7% (active) | -95.9% (active) | -44% (active) | 14.6% | -54.3% (active) | -42.1% (active) | -70.3% (active) | -81% (active) | -80.6% (active) | -8.91% (active) | -84.9% (active) | -94.6% (active)
11 | Cn1cc(-c2csc(-c3cn(C)c4ncccc34)n2)c2ccccc21 | 9.51% (active) | 22.4% | 30.2% | 64.6% | 71.6% | 36.6% | 42.8% | -4.76% (active) | 46% | 22.8% | 31.8% | 22% | -40.1% (active) | 20.7% | 13% | 20.5% | 37.6% | 23.1%
12 | CN1CCN(Cc2ccc(NC(=O)c3cncc(C#Cc4cnc(N)c5cccnc45)c3)cc2C(F)(F)F)CC1 | 15.4% | 18.5% | 29.5% | 12.5% | 36.8% | -10.9% (active) | 7.64% (active) | 34.6% | -2.09% (active) | 87% | 26.2% | 38.9% | 7.67% (active) | 1.78% (active) | 26.8% | 3.52% (active) | 30.2% | 8.81% (active)
13 | CSc1ncnc2c1ncn2C1CCCO1 (stereo unspecified) | 113% | 104% | 109% | 98.3% | 95.1% | 104% | 120% | 120% | 103% | 101% | 107% | 102% | 101% | 116% | 104% | 101% | 113% | 110%
14 | CCCCCC(=O)Oc1ccc(/C(=C(\C)c2ccccc2)c2ccc(OCCN(CC)CC)cc2)cc1 | 17.7% | 46.5% | 81.9% | 87.6% | 84% | 75.2% | 75.9% | 86.6% | 35.6% | 74.2% | 39% | 72.7% | 70.3% | 70.8% | 29.6% | 50.7% | 88.1% | 62%
15 | COc1ccc(/C=N\NC(=O)CN2CCN(c3cc4c(cc3F)c(=O)c(C(=O)N/N=C/c3ccc(OC)cc3)cn4C3CC3)CC2)cc1 | 72.1% | 69.4% | 92.2% | 122% | 80.7% | 112% | 72% | 85.2% | 92.4% | 88.2% | 82.5% | 88.5% | 90.3% | 101% | 73.2% | 88.8% | 102% | 89.8%
16 | Cc1cccc(NC(=O)c2sc3nc4c(cc3c2N)C(=O)CCC4)c1 | 26.2% | 31.6% | 52.2% | 44.6% | 40.1% | 35.3% | -4.52% (active) | 7.66% (active) | 18.6% | 17.4% | 44% | 41.6% | -52.8% (active) | 26.6% | 22.6% | 29.3% | 33.7% | 21.4%
17 | COc1cc(C2CC(=O)Nc3c2c(C)nn3-c2nc3ccccc3[nH]2)cc(OC)c1OC (stereo unspecified) | 83.8% | 108% | 103% | 103% | 107% | 111% | 85.1% | 115% | 94.5% | 98.7% | 103% | 113% | 103% | 97.4% | 88.1% | 107% | 93.7% | 123%
